# Laboratory results from PMC4336329 (PLoS ONE, 2015).
# Screen size: about 310,000 compounds; about 14,000 (4.5%) showed an effect of 50% or more. Effects have a minus sign here. The sample as a whole holds a higher share of strong results than the screen did.
# Biological target: human ether-à-go-go-related gene (hERG) potassium channel (human, UniProt Q12809)
# Experiment: primary screen, population patch clamp on CHO cells stably expressing hERG; higher = less effect of the substance
# 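Further: peak tail current of the secondary pulse compared with the same well before compound.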
# Chain of human ether-à-go-go-related gene (hERG) potassium channel (Q12809 whole entry, looked up): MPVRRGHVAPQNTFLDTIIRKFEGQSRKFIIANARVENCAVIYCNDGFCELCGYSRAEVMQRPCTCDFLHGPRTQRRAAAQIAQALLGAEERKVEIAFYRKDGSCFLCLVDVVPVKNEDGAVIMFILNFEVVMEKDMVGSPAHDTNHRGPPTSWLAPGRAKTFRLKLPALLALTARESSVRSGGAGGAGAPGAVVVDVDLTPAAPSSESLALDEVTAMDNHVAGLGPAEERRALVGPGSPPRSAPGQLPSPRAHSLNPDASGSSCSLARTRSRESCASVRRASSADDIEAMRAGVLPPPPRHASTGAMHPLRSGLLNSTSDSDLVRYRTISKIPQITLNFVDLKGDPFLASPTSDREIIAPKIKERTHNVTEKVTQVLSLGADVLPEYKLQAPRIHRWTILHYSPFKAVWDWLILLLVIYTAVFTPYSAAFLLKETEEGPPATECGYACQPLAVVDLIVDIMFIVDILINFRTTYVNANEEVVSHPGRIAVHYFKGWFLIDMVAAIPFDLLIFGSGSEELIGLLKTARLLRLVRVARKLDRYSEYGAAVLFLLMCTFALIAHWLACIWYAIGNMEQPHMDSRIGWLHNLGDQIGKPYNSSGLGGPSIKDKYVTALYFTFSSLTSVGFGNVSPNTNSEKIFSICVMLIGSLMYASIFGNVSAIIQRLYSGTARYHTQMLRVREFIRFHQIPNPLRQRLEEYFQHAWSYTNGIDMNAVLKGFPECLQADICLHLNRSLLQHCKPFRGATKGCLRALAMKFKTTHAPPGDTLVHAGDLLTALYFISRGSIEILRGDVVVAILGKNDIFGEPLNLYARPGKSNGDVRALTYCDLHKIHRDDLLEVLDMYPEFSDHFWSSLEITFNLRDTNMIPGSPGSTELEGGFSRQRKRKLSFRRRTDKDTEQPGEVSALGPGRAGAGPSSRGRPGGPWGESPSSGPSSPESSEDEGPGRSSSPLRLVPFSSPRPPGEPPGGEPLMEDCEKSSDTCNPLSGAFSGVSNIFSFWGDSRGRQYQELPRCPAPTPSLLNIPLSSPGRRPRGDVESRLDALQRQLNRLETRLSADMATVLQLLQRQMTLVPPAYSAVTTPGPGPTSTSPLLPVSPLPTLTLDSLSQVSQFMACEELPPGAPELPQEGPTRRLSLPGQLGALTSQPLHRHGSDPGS
row,SMILES,"hERG current change (%, negative = inhibition) at 10uM [%]"
1,O=C(CSc1nnc(-c2ccco2)n1CC1CCCO1)NC1CCCC1 (stereo not shown),-4.75
2,COCCn1c(SCC(=O)Nc2cccc(S(N)(=O)=O)c2)nc2cc(Cl)ccc2c1=O,-38.8
3,c1ccc(NC2=NCCN2CCCC2CCCC2)cc1,-53.4
4,COc1ccc(N(CC(=O)NCc2cccnc2)S(=O)(=O)c2ccc(C)c([N+](=O)[O-])c2)cc1,-36.6
5,O=C(Nc1ccccc1-c1ccccc1)c1ccccc1,13.2
6,CCCC(NCC(O)COc1ccc(-c2ccccc2)cc1)c1ccccc1 (stereo not shown),10.3
7,CC(=O)NC(NC(=S)Nc1ccc(N=Nc2ccccc2)cc1)C(Cl)(Cl)Cl (stereo not shown),19.6
8,O=C(NCC1CCCO1)c1ccc(COc2ccc(Br)cc2)cc1 (stereo not shown),-13.7
9,O=C(NCCNC(=O)c1ccc(F)cc1)c1ccc(F)cc1,0.397
10,Cc1c(C(=O)N(C)Cc2ccc(OC(F)F)cc2)oc2ccccc12,-69.9
11,CC1(C)Cc2c(cnn2-c2ccc(F)cc2)C(NC(=O)c2cnccn2)C1 (stereo not shown),-37.6
12,CC(=O)c1ccc(OCCNS(=O)(=O)c2ccc(-n3cnnn3)cc2)cc1,-55.3
13,COCCNC(=O)C1CC(c2ccc([N+](=O)[O-])cc2)=NO1 (stereo not shown),-0.798
14,CN1CCN(S(=O)(=O)c2cccc(C(=O)Nc3sccc3C(N)=O)c2)CC1,-75.4
15,CCN(C(=O)COC(=O)C1CCN(S(=O)(=O)c2ccc(C)c(C)c2)CC1)C1CCCCC1,-10.4
16,C[C@]12CCC(=O)C=C1CC[C@@H]1[C@@H]2C(=O)C[C@]2(C)C(=O)CC[C@@H]12,7.99
17,COc1ccc(NC(=O)CN2C(=O)NC3(CCCC3)C2=O)cc1,13.7
18,COc1ccc(C2/C=C\CN(S(=O)(=O)/C=C/c3ccccc3)[C@H](Cc3ccccc3)C(=O)N2Cc2ccc(F)cc2)cc1 (stereo partly shown),8.05
19,O=C(NCC(O)COc1ccc([N+](=O)[O-])cc1)Nc1ccccc1 (stereo not shown),-49.4
20,CC(=O)c1c(C)[nH]c(C(=O)OCC(=O)C(C)(C)C)c1C,-2.38
21,CCc1nc2ccc(C(=O)NCCCN3CCN(c4ccccc4F)CC3)cc2nc1CC,-49.8
22,CCn1c2ccc(F)cc2c2nnc(SCCN3CCOCC3)nc21,-41.2

row,SMILES,"hERG current change (%, negative = inhibition) at 10uM [%]"
1,CC(NC(=O)COc1ccc(S(=O)(=O)N2CCOCC2)cc1)c1ccccc1 (stereo not shown),-4.63
2,COc1ccc(CNC(=O)C2CCCN(c3nccc(C)n3)C2)cc1 (stereo not shown),-0.849
3,O=C(O)c1ccc(Nc2cccc(F)c2)c([N+](=O)[O-])c1,17.7
4,O=CN1CCCN(Cc2nc(-c3cccc(Cl)c3)no2)CC1,-13.3
5,CCCOc1ccc(C2=CSC3=NCCN23)cc1.Cl,-28.3
6,c1ccc(Nc2nc(N3CCOCC3)nc(N3CCOCC3)n2)cc1,-7.35
7,O=C(CCCn1cc([N+](=O)[O-])cn1)Nc1ccc2c(c1)OCO2,4.52
8,O=C(c1ccco1)N1CCCN(Cc2cn[nH]c2-c2ccc(-c3ccccc3)cc2)CC1,-59.3
9,COc1ccc(CN(C)C(=O)Cc2ccc(S(=O)(=O)N3CCOCC3)s2)cc1OC,7.58
10,Cc1cc(C)nc(OC(C(=O)O)C(OCCc2ccccc2)(c2ccccc2)c2ccccc2)n1 (stereo not shown),16.3
11,COc1ccc(CC(=O)OC(C)C(=O)c2ccc(C)cc2)cc1 (stereo not shown),20.4
12,CCCNc1c(NS(=O)(=O)c2ccc(C)cc2C)c(=O)oc2ccccc12,-52.2
13,Cn1c(=O)c2cc(S(=O)(=O)NC(C(=O)Nc3cccc(F)c3)c3ccccc3)ccc2n(C)c1=O (stereo not shown),-7.01
14,Cc1ccc(C2=NN(CC(=O)NCCN(CC(C)C)CC(C)C)C(=O)CC2)cc1,-50.2
15,COC(=O)C1=C(C)C(c2ccc(OC)cc2OC)NC(=O)N1 (stereo not shown),13.1
16,Cc1ccc(OCC(O)CN2CCN(Cc3ccc4c(c3)OCO4)CC2)c(C)c1.Cl (stereo not shown),-57.1
17,Fc1ccc(-c2cc(C(F)(F)F)nc(N3CCCCC3)n2)cc1,19.5
18,Cc1cc(C)c(OCC(=O)Nc2nnc(-c3ccco3)o2)c(C)c1,1.74
19,COc1ccc(Cn2c(SC)nc3ccccc32)cc1[N+](=O)[O-],13.9
20,O=S(=O)(N1CCOCC1)N1CCN(c2ccccc2F)CC1,-8.17
21,c1ccc(C2c3[nH]c4ccccc4c3CCN2Cc2cccn2-c2cccnc2)nc1 (stereo not shown),-23.7
22,Cc1ccc(S(=O)(=O)N2CCN(CC(=O)Nc3ccc([N+](=O)[O-])cc3)CC2)cc1C,-76.9

row,SMILES,"hERG current change (%, negative = inhibition) at 10uM [%]"
1,CCOC(=O)N1CCN(C(=O)c2ccc(NC(=O)c3ccc(C)cc3)cc2)CC1,-13.3
2,Cc1ccc(S(=O)(=O)N(Cc2ccc(Cl)cc2)c2ccccc2C(=O)NCc2ccco2)cc1,-10.8
3,Cc1cc(N2CCCC2)nc2ccc(NC(=S)NCCCOC(C)C)cc12,-83.4
4,O=C(N/N=C/c1cccs1)c1ccco1,11.8
5,COc1ccc(S(=O)(=O)NCc2cccs2)cc1,2.67
6,CCN(CC)CCCN(Cc1cc2cc3c(cc2[nH]c1=O)OCCO3)C(=O)Nc1ccc(F)cc1,-61.6
7,Cc1ccc(C2CC(=O)C=C(NCc3ccccc3)C2)cc1 (stereo not shown),-38.8
8,Cc1ccc2nc(-c3ccccc3)nc(SC(C)C(=O)NCc3cccs3)c2c1 (stereo not shown),11.7
9,CCOc1cccc(C(=O)NC(=S)Nc2cccc(C)c2)c1,6.87
10,Cc1ccc(N(Cc2ccccc2)C(=O)c2ccc(C)c(S(=O)(=O)N3CCOCC3)c2)cc1,-18
11,COc1ccc(-c2nnc3ccc(SCC(=O)NCc4ccco4)nn23)cc1OC,-28.3
12,COc1ccc(C(=O)OCC(=O)NCC2CCCO2)cc1[N+](=O)[O-] (stereo not shown),2.12
13,Cc1cccc(CSc2nc3nc(C)cc(C)n3n2)c1,-27.9
14,CC1CCN(S(=O)(=O)c2ccc(NC(=O)CN3CCN(c4ccccc4)CC3)cc2)CC1,-58.2
15,CSc1ncccc1C(=O)OCC(=O)Nc1cc(C(F)(F)F)ccc1N1CCOCC1,-20.2
16,O=C(COc1ncnc2ccccc12)N1CCN(S(=O)(=O)c2ccc(Cl)cc2)CC1,-9.26
17,CCCOc1ccc(N2C(=O)CC(NCc3ccncc3)C2=O)cc1 (stereo not shown),-11.6
18,CCOC(=O)CSc1nc2cc(C(=O)NCC3CCCO3)ccc2c(=O)n1Cc1ccco1 (stereo not shown),-39.3
19,CCOc1ccccc1NC(=O)C(c1ccccc1)N1CCN(CC(=O)N2CCOCC2)CC1 (stereo not shown),-76.1
20,CCOc1ccc(S(=O)(=O)n2ccnc2C)cc1,14.5
21,CCOCCCN(C)C1CCN(C(=O)c2oc3ccccc3c2NC(=O)c2cccc([N+](=O)[O-])c2)CC1,-79.7
22,CCc1ccccc1OCCCCN1CCCC1.O=C(O)C(=O)O,-40

row,SMILES,"hERG current change (%, negative = inhibition) at 10uM [%]"
1,CN(C)C1(CNC(=O)Nc2ccc(Cl)c(Cl)c2)CCCCC1,-50.1
2,O=C(O)c1cc2n(n1)CCN(Cc1ccccc1Cl)C2=O,8.71
3,Cc1ccc(NC(C)C(=O)N/N=C/c2ccc([N+](=O)[O-])s2)cc1 (stereo not shown),8.3
4,CNC(=S)N1CCc2cc(OC)c(OC)cc2C1COc1ccc(F)cc1 (stereo not shown),-22.6
5,Cc1c(CCC(=O)O)c(=O)oc2cc3occ(-c4ccccc4)c3cc12,-27.8
6,CNCc1ccccc1Sc1ccc(OC)c(OC)c1.O=C(O)/C=C\C(=O)O,-18.3
7,CCOC(=O)N1CCN(c2cc(C)c([N+](=O)[O-])cc2F)CC1,-8.16
8,NC(=O)c1oc2ccc(Cl)cc2c1NC(=O)CN1CCOCC1,-9.08
9,COc1ccc(C2/C=C\CN(S(=O)(=O)c3ccc4ccccc4c3)CC(=O)N2Cc2ccc(F)cc2)cc1 (stereo not shown),8.33
10,O=C(Nc1ccccc1F)Nc1ccc([N+](=O)[O-])cc1Cl,18.4
11,CCn1c(COc2ccccc2C)nnc1SCC(=O)OC,-9.68
12,CC(C)(C)NC(=O)C(c1ccco1)N(C(=O)c1csnn1)c1ccccc1 (stereo not shown),-4.55
13,COc1cccc(CNC(=O)CCC(=O)n2ncc3cc(C)ccc32)c1OC,3.67
14,COc1ccccc1CN1CCCC(N2CCN(c3ccc(F)cc3)CC2)C1 (stereo not shown),-56.2
15,Cc1ccc(/C=N/n2c(C)nc3ccccc3c2=O)o1,10.9
16,CC(CCc1ccccc1)NCc1ccc(Cl)cc1Cl.O=C(O)C(=O)O (stereo not shown),-31.5
17,O=[N+]([O-])c1cccc(CN2CCCCCC2)c1,5.75
18,Cc1ccc(OCC(O)CN2CCC(Cc3ccccc3)CC2)c(C)c1.Cl (stereo not shown),-75.2
19,O=C(Nc1c2c(nn1-c1ccccc1)CS(=O)(=O)C2)c1ccccc1C(F)(F)F,14.3
